What follows are molecules tested on PRKCI. Conditions: concentration: 1 μM, replicates: in singlicate; n = 1.
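Note: KINOMEscan kinase panel screen.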

SMILES	%Inh [%]
COc1ccc(Nc2nccc(N3CCC(NC(=O)C(C)c4ccc(Cl)cc4)CC3)n2)cc1 (stereo not drawn) [GSK1379812]	0
CC(=O)c1c(C)c2cnc(Nc3ccc(N4CCNCC4)cn3)nc2n(C2CCCC2)c1=O	5
Nc1nccc(-c2c(-c3ccc(F)cc3)ncn2C2CCN(Cc3ccccc3)CC2)n1 [SB-219980]	0
Fc1ccc(-c2nc3n(c2-c2ccncc2)CCS3)cc1 [GI98581]	1
COc1cccc(CNC(=O)NC2CCN(c3ccnc(Nc4ccc(F)cc4)n3)C2)c1 (stereo not drawn) [GSK1379723]	10
c1ccc(-c2ccnc3[nH]ccc23)cc1 [SB-693578]	13
Cc1ccc(NC(=O)c2ccc(Cl)cc2)cc1-c1ccc(C(=O)Nc2ccncc2)cc1 [GSK1398467]	5
CNCc1ccc2nc(NC(=O)c3ccc(C(C)(C)C)cc3)cn2c1	20
COc1ccc(-c2coc3ccc(-c4nnc(C)o4)cc23)cc1	0
O=C(Nc1n[nH]c2nc(-c3ccco3)c(Br)cc12)C1CCN(Cc2ccccc2)C1.O=C(O)[C@H](O)[C@@H](O)C(=O)O (stereo not drawn) [SB-742034]	34
Cc1c(Cn2c(C)c(C)n3c(=O)cc(N4CCOCC4)nc23)cccc1C(F)(F)F [GSK2328680]	0
COC(=O)C(NC(=O)NC1CCN(c2ccnc(Nc3ccc(F)cc3)n2)C1)c1ccccc1 (stereo not drawn) [GSK1379712]	24
Cc1ccc(NC(=O)Nc2ccc(Cl)cc2)cc1-c1ccc(C(=O)Nc2ccncc2)cc1 [GSK1398472]	27
Cc1ccc(-c2nc(Nc3ccncc3)c3ccccc3n2)s1 [GSK189015]	20
CC(C)c1cc(-c2ccc3c(N)n[nH]c3c2)nc(N)n1 [GSK2250882]	10
CC(=O)c1cccc(NC(=O)NC2CCN(c3ccnc(Nc4ccc(F)cc4)n3)C2)c1 (stereo not drawn) [GSK1379710]	11
Cc1ccccc1Cn1ccn2c(=O)cc(N3CCOCC3)nc12 [GSK2269905]	0
CNc1nc(-c2ccc3c(N)n[nH]c3c2)cc(N2C[C@@H](C(=O)Nc3ccccc3)CC[C@H]2C)n1 [GSK2298859]	10

SMILES	%Inh [%]
Fc1ccc(-c2nc[nH]c2-c2ccncc2)cc1 [SB-217360]	0
Cc1cccc2c(-c3ccncn3)c(-c3ccc(F)cc3)nn12 [GW515532]	26
COc1ccc(Nc2nccc(NCCNC(=O)Nc3cc(C)ccc3C)n2)cc1 [GSK1379899]	22
CS(=O)(=O)CCNCc1nc(-c2ccc3ncnc(Nc4ccc(OCc5ccccc5)c(Cl)c4)c3c2)cs1.Cl [GW582764]	39
NS(=O)(=O)c1cccc(N/C=C2\C(=O)Nc3ccc(S(=O)(=O)Cc4c(Cl)cccc4Cl)cc32)c1 [GSK398099]	6
CC(=O)c1c(C)c2cnc(Nc3ccn(C)n3)nc2n(C2CCCC2)c1=O	0
Cn1cncc1-c1cc2c(Nc3ccc(OCc4ccccc4)cc3)ncnc2cn1 [GW281179]	12
COc1ccc(CSc2nnc(-c3ccc4c(c3)CCO4)o2)cc1	0
CN1c2ccc(-c3ccc(C(N)=O)cc3)cc2-c2[nH]ncc2S1(=O)=O	4
CC(C)c1ccc(O)cc1Nc1ccnc2ccc(C(F)(F)F)cc12 [GW482059]	18
O=C(Nc1n[nH]c2nc(-c3cccs3)c(Br)cc12)C1CCCC1 [SB-743341]	21
CS(=O)(=O)CCNCc1nc(-c2ccc3ncnc(Nc4ccc5c(cnn5Cc5ccccc5)c4)c3c2)cs1.Cl.Cl [GW569716]	23
Cl.Cl.Cl.N#Cc1ccc(CCNc2nccc(-c3cccc(CN4CCNCC4)c3)n2)cc1 [GSK2137462]	21
Fc1ccc(-c2nn3cccc(F)c3c2-c2ccncc2)cc1 [GW475620]	39
COc1ccc(CSc2nnc(-c3ccc4ncsc4c3)o2)cc1C(F)(F)F	0
Cc1ccc(NC(=O)Nc2ccccc2F)cc1-c1ccc(C(=O)Nc2ccncc2)cc1 [GSK1398477]	0
O=C1NC(=O)C(c2ccc(Cl)cc2)=C1Nc1cccc(Cl)c1 [SB-317651]	6
CNc1nc(-c2ccc3c(N)n[nH]c3c2)cc(N2C[C@@H](C(=O)NC3CCCCC3)OC[C@H]2C)n1 [GSK2375584]	18

From paper PMC5540273 (PLoS ONE, 2017)
